A selection: hits, their analogues and other compounds. The true share with any hit is near 21%.
Pf growth 96h: inhibits malaria parasite growth, 96 h. P. falciparum luciferase reporter growth, 96 h. Potency, µM (highest dose often 28.7 µM), for the others: at the top dose activity change, negative = inhibition, usual class: inhibitors. 320,000 compounds, 6.9% hits; also: potency is read from the fitted curve at half-maximal effect; % is scaled to controls: 0 for no effect and ±100 for the full control effect
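Two parasite generations (96 h, 37 C, 5% CO2) of compound exposure in infected erythrocytes (0.05% parasitemia, 2% hematocrit). Luciferase-reporter P. falciparum; decreased luminescence indicates inhibited growth, aimed at apicoplast-acting delayed death.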
Pf growth 48h: P. falciparum growth inhibition at 48 hours (one generation); P. falciparum luciferase growth in erythrocytes, 48 h; Potency, µM (highest dose often 28.7 µM), without a hit: at the top dose activity change, negative = inhibition, usual class: inhibitors; 310,000 compounds, 5.9% hits; AID 504832; also: potency is read from the fitted curve at half-maximal effect; % is scaled to controls: 0 for no effect and ±100 for the full control effect
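Luciferase-expressing parasites in RBCs, 2% Hct / 0.1% parasitemia final; RPMI 1640 + 0.5% Albumax; 37 C, 5% CO2, one generation; luminescence read-out, lower signal = inhibition.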
Sm TGR inh: blocks Schistosoma mansoni thioredoxin glutathione reductase. purified TGR, DTNB reduction, TNB absorbance 405 nm. Q962Y6. Potency, µM (top dose mostly 114 µM), without a hit: at the top dose activity change, negative = inhibition, hits mostly inhibitors. 360,000 compounds, 3% hits; also: potency is read from the fitted curve at half-maximal effect; % is scaled to controls: 0 for no effect and ±100 for the full control effect; nearly all actives have a fitted effect of over 60% in size
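TGR 20 nM + NADPH 100 uM (dispensed conc.), cpd preinc 15 min RT; start with NADPH (500 uM addition) then DTNB (15 mM addition). Kinetic TNB absorbance, 405 nm filter. Four-parameter Hill fit across titration.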
Cycloheximide cs: counter-screen for Shiga toxin inhibitors: cycloheximide protein synthesis inhibition | cell reporter, cycloheximide protein synthesis inhibition counterscreen | max response, % | 300,000 compounds, 12% hits; in the data active = max response mostly above about 13%, no sharp cut-off; inactive = mostly below about 14%; also: read at 38.3 µM for the half of the compounds with a filed dose; 0% is about no effect
NS1 inh: blocks influenza NS1 protein function. Potency, µM (top dose mostly 46.1 µM), for the others: at the top dose activity, positive = more growth. 270,000 compounds, 0.4% hits. AID 2326; calls by dose curve; also: potency is read from the fitted curve at half-maximal effect; actives are rising curves; nearly all actives have a fitted effect of over 50% in size
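Compounds were scored for reversing the slow growth caused by influenza A NS1 in S. cerevisiae, measured by optical density at 600 nm. Assay medium contained 2% galactose at pH 6.0; NS1-free yeast of the same strain were the positive control.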
Shiga toxin inh: blocks Shiga toxin action in Vero cells; inhibition, % at 38.7 µM; AID 2315; 290,000 compounds, 9.2% hits; Vero cells, Shiga toxin protein synthesis inhibition reporter; in the data active = inhibition mostly above about 28%, no sharp cut-off; inactive = mostly below about 43%; also: 0% is about no effect
* hit, by the source's call; ? = inconclusive; nt = not tested or not shown; [ ] = remark or other dose. Unless noted, calls follow the shape of the dose curve; as a rule, active = well fitted curve in the direction sought with a large enough effect; inconclusive = small, poorly fitted or top-dose-only effect, or another doubt; inactive = no such curve, though single readings can be large; an effect the other way counts as inactive or inconclusive.

SMILES	Pf growth 96h	Pf growth 48h	Sm TGR inh	Cycloheximide cs	NS1 inh	Shiga toxin inh
CCOC(=O)N1CCC(NC(=O)CSCc2nc(-c3cccc(OC)c3)oc2C)CC1	?	-22%	-28%	-3	-8%	1
COC(=O)c1ccccc1NC(=S)NC(=O)c1ccc2c(c1)OCO2	?	21%	11µM*	11	-17%	3
CCC(C(=O)Nc1ccccc1OC)n1c(C(=O)OC)cc2ccsc21 (configuration not stated)	?	12µM*	-16%	-2	-37%	4
CCCCNC(=O)CCC(=O)Nc1ccc2nc(N3CCN(C)CC3)cc(C)c2c1	4%	-6%	0%	7	nt	5
COc1cc(O)c2c(=O)c(-c3ccc(O[C@@H]4O[C@H](CO)[C@@H](O)[C@H](O)[C@H]4O)cc3)coc2c1	157%	69%	?	39*	-3%	111*
COc1ccccc1C(=O)NCC(=O)n1nc(C)cc1C	13µM*	7%	-30%	-1	-54%	-7
CCC1=C2CC[C@H]3C(=O)NC(=O)[C@H]3[C@H]2[C@@]2(Cc3ccccc3)C(=NCC(=O)OC)OC(=O)N2C1=O	0%	35%	-1%	-5	2%	-8
COc1ccc(CCC(=O)N/N=C\c2cccs2)cc1	56%	9.3µM*	2%	21	nt	-3
COc1cc(O)c(C(CC(=O)N2CCCC2)c2cc(OC)c(OC)c(OC)c2)c(OC)c1 (configuration not stated)	0%	?	-12%	-1	-4%	-1
COc1cc([N+](=O)[O-])cc(/C=C2/SC(=S)N(Cc3ccccc3)C2=O)c1O	9%	10µM*	-33%	0	-4%	-4
CCOC(=O)c1[nH]c(C)c(C(=O)OCC(=O)NC(C)c2ccc(F)cc2)c1C (configuration not stated)	-26%	?	0%	nt	nt	nt
O=c1c2ccccc2nc(-c2ccco2)n1/N=C/c1ccccc1O	11%	?	-19%	2	7%	-32
O=C(CNC(=O)c1ccncc1)Nc1ccc(F)c(F)c1	11%	1%	3%	-2	10%	-5
O=C(CSc1ncnc2ccccc12)Nc1ccc2c(c1)OCCO2	16%	14%	-3%	31*	nt	63
CCCCN(CCCC)S(=O)(=O)c1ccc(NC(=O)c2c(-c3ccccc3)noc2C)cc1	nt	nt	2%	nt	nt	nt
Cc1ccc(-c2nnc(SCC(=O)NC3CC3)o2)cc1	2%	14%	10%	24*	-3%	61*
N=C(N)SCCCN	nt	nt	nt	nt	2%	nt
Cc1ccc(NC(=O)CSc2ncnc3ccccc23)cc1S(=O)(=O)N1CCCCC1	?	?	1%	-5	10%	23
COc1ccc(CNC(=O)Cn2nc(C)n3cccc3c2=O)cc1	-24%	45%	3%	2	-14%	10
CC(=C/c1ccc(C(C)C)cc1)/C=N/NC(=O)Cn1nc(C)cc1C	2%	-10%	-3%	18*	9%	65
COc1cc(C(c2nnnn2C2CCCC2)N2CCc3ccccc3C2)ccc1O (configuration not stated)	?	13%	?	-2	-36%	-8
COc1ccc(-n2c(C)c(C(C)=O)c3cc(OC(C)=O)ccc32)cc1	-26%	104%	6%	-3	4%	-22
COc1ccc(CNC(=O)c2cc3c(=O)n(Cc4cccnc4)ccc3nc2C)cc1	nt	nt	-6%	nt	nt	nt
CC(Oc1ccc(Cl)cc1)c1ccnc(N)n1 (configuration not stated)	23%	10%	nt	0	0%	-4
COc1ccc(-c2cc3nc(C)c(CCC(=O)Nc4cccc(C(F)(F)F)c4)c(C)n3n2)c(OC)c1	nt	nt	5%	nt	nt	nt
SMILES	Pf growth 96h	Pf growth 48h	Sm TGR inh	Cycloheximide cs	NS1 inh	Shiga toxin inh
COc1ccc(C(=O)CN2C(=O)c3ccccc3C2=O)c(OC)c1	46%	33%	-8%	15*	-8%	-15
CCC1CCCCN1C(=O)CSc1n[nH]c(-c2ccccc2)n1 (configuration not stated)	nt	nt	4%	nt	nt	nt
COc1ccc(C)cc1S(=O)(=O)NCC(c1ccco1)N1CCc2ccccc2C1 (configuration not stated)	?	?	-22%	nt	nt	nt
O=C(N/N=C/c1cc(Br)cs1)c1ccc2c(c1)OCCO2	66%	0%	8%	37*	-3%	68*
CCCCn1c(N)c(N(CCOC)C(=O)c2ccc(-c3cccc(C(F)(F)F)c3)o2)c(=O)[nH]c1=O	7.4µM*	13µM*	-11%	nt	nt	nt
CCOC(=O)c1c(C)[nH]c(C(=O)OCc2ccc(F)cc2)c1C	158%	182%	-7%	50*	1%	72*
Cn1c(=O)cc(OCC(=O)NCCCN2CCN(c3cccc(Cl)c3)CC2)c2ccccc21	12µM*	?	1%	-4	-1%	-17
COC(=O)CC1COc2ccccc2N1S(=O)(=O)c1ccc(Br)cc1 (configuration not stated)	?	?	14%	0	5%	-6
CCC(=O)NC(c1ccc(Cl)cc1Cl)c1ccc2cccnc2c1O (configuration not stated)	139%	2.9µM*	0%	11	-115%	nt
CCOC(=O)c1cnn2c(C(F)(F)F)cc(-c3ccco3)nc12	2%	2%	0%	-7	-2%	-7
CCC(=O)NCC(c1cccs1)S(=O)(=O)c1ccc(C)cc1 (configuration not stated)	?	20%	89µM*	-3	?	4
Nc1c(C(=O)NC2CCCC2)sc2nc(-c3cccs3)ccc12	-91%	21%	-1%	22*	1%	39
COc1cc(/C=N/NC(=O)C23CC4CC(CC(C4)C2)C3)cc(Br)c1O	-21%	7%	-18%	4	-13%	26*
Cn1cc(CN2CCCC(CO)(Cc3cccc(Cl)c3)C2)cn1 (configuration not stated)	-4%	?	3%	-1	10%	-13
COc1ccc(C(=O)SC2=NCCS2)cc1OC	4%	9%	-6%	-8	-8%	-18
CCNc1nc2nc3ccc(C)cn3c(=O)c2cc1C(=O)NCC1CCCO1 (configuration not stated)	38%	5%	5%	-1	2%	-8
Cc1cc(C(=O)Nc2cccc(NC(=O)c3ccco3)c2)ccc1[N+](=O)[O-]	?	-3%	-10%	19*	5%	27*
COC(=O)c1ccccc1NC(=O)c1cc(CN2CCOCC2)on1	nt	nt	-1%	nt	nt	nt
COc1cccc(CNc2ccc(N3CCCCC3)cc2)c1OC	-18%	0.52µM*	25µM*	30*	?	34*
O=C1Nc2ccc(Br)cc2C1(O)c1ccccc1 (configuration not stated)	?	6.6µM*	8%	-1	-1%	-11
Cc1cc(C)n(CC(=O)N2c3ccccc3Sc3ccc(C(F)(F)F)cc32)n1	?	10µM*	-5%	-5	-8%	-20
Cc1ccc(NC2=C/C(=N\S(=O)(=O)c3cccs3)c3ccccc3C2=O)c(C)c1	0.033µM*	0.093µM*	-31%	13*	3%	7
CC(C)(c1ccccc1)c1ccc(OCc2ccc(C(=O)O)o2)cc1	58%	70%	-7%	nt	nt	nt
CCCC(C(=O)NCCC(C)C)N(Cc1ccccc1Cl)C(=O)c1snc(C(N)=O)c1N (configuration not stated)	-27%	-24%	3%	0	9%	-2
CC(=O)Nc1cccc(NC(=O)C(=O)c2cn(CC(=O)N3CCCCC3)c3ccccc23)c1	?	41%	-1%	45*	nt	85*
